Test results published in the supplement of paper PMC3334620.
In all, about 33,000 sequences were measured (“E-score (-0.5 to 0.5)”: median about -0.017, highest 2% from about 0.3 on). Many of the other results were omitted from the sample, so the highest values are more common in it than they were.

molecular target: T1, Sut1 (UniProt P53032); assay: PBM E-score (8-mer binding enrichment) (E-score (-0.5 to 0.5)); higher = stronger / more preferred TF binding; conditions: protein concentration: 200 nM; construct: GST-full length
T1 sequence: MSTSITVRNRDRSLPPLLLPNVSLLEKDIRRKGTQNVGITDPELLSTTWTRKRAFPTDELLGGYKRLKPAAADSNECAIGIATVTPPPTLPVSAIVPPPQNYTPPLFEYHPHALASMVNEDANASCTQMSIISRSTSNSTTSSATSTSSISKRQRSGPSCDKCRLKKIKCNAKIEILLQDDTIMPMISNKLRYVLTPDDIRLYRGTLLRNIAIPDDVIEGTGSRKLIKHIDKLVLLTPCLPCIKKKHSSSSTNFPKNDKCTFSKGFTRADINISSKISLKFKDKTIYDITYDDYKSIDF
Description: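 Universal 'all 10-mer' protein binding microarrays (Agilent AMADID 015681) probed with GST-tagged S. cerevisiae TFs (full-length or DBD) made by in vitro transcription/translation (PURExpress), about 100-200 nM. Bound TF was detected with fluorescent anti-GST. Each ungapped 8-mer (which stands for itself and its reverse complement) is scored by the PBM enrichment score (E-score), a modified Wilcoxon-Mann-Whitney statistic from -0.5 to +0.5, computed with the Universal PBM Analysis Suite. Scale: above 0.35 generally sequence-specific binding.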

| Sequence | PBM E-score |
| --- | --- |
| GAGGACTA | 0.0368 |
| GATATATA | 0.247 |
| GCTACTCC | 0.3 |
| CCGCCTAG | -0.166 |
| ACTTCCGA | 0.245 |
| AGTAATAC | 0.133 |
| TAAAATTA | 0.34 |
| CGAAATAA | 0.313 |
| CGGTCTAG | -0.0195 |
| AGCCGGAG | 0.371 |
| CTTTCGGC | 0.0219 |
| CACTAATA | 0.213 |
| AGAGTATA | 0.00921 |
| CTAGGAGC | -0.306 |
| CGTCCTTA | -0.176 |
| GGGTCCGA | 0.295 |
| CCATACAA | 0.0626 |
| AGGAGCGA | -0.00713 |
| CGGAGATA | 0.458 |
| TTCCGGAA | 0.395 |
| CTGCGTTC | 0.0373 |
| CTGAGATC | -0.209 |
| CGTCAACG | 0.0766 |
| CAATATAC | 0.144 |
| CCCTTCAA | -0.068 |

| Sequence | PBM E-score |
| --- | --- |
| GAACCGTA | -0.234 |
| CGCCGGTC | -0.0721 |
| CCGACAAA | 0.313 |
| AACAGTCA | -0.138 |
| ACTCCGAC | 0.489 |
| CATACGGG | -0.186 |
| GATCCGGC | 0.0532 |
| AAAGCTCC | 0.0815 |
| ATTTATCG | 0.191 |
| TACAGCGA | -0.145 |
| CAAAATTG | 0.0231 |
| ATTACATA | 0.154 |
| AAATTCCA | 0.241 |
| TATATTGA | 0.332 |
| ACAGTCAC | -0.176 |
| CTAACTAG | 0.302 |
| AAGAGTTA | 0.12 |
| TATCCGCA | 0.169 |
| AATTGAAT | 0.314 |
| TAAATAAA | 0.247 |
| AGCCCGGC | 0.00111 |
| AGTCCAAA | 0.169 |
| AAAAAATA | 0.242 |
| AAGGTCTA | -0.127 |
| CCACGGAA | 0.178 |

| Sequence | PBM E-score |
| --- | --- |
| CCACCCAG | -0.129 |
| AGATATTA | 0.211 |
| CTAGGTGA | -0.168 |
| CACCGGTA | -0.12 |
| GAGTTGAA | 0.18 |
| AATGTCCA | 0.0363 |
| AATCGTTG | 0.0316 |
| ATTTATCA | 0.229 |
| AAACACGT | 0.116 |
| AACGGACC | 0.191 |
| CACCGGTG | 0.0775 |
| AAACAAAA | 0.197 |
| GGCCCGCA | -0.113 |
| GTTACACA | -0.2 |
| CGTCGGAG | 0.422 |
| GCCAAGGC | -0.29 |
| GTTTCCGA | 0.332 |
| ACTGGATC | -0.0162 |
| CGCCGGGC | 0.00809 |
| ATCATTAA | 0.305 |
| CAGGTCAC | -0.398 |
| ATTACTCG | 0.0802 |
| ATCTGGTG | -0.015 |
| ATCTATAG | 0.11 |
| ATCCCTCC | -0.194 |

| Sequence | PBM E-score |
| --- | --- |
| ATATAAGC | 0.0532 |
| GACTCCAC | 0.0104 |
| CGCGGAGA | 0.387 |
| CACTCCGG | 0.476 |
| CGCTCCAC | -0.012 |
| AGGGGTGG | -0.277 |
| CGCCCTTC | -0.0609 |
| CAACCTAC | 0.0861 |
| AAAACTGA | 0.12 |
| AAGCGCGC | 0.105 |
| AACACCGC | -0.0108 |
| CCGCGAAC | 0.0271 |
| CGACTTCA | 0.136 |
| ATCAATTC | 0.135 |
| TTAATTAA | 0.0737 |
| CAGGTCCC | -0.182 |
| CGGAGCGC | 0.118 |
| TGAATACA | 0.241 |
| ACGGACAC | 0.0824 |
| GTCCGTCA | 0.253 |
| ACACTAAG | -0.0951 |
| AATCCTCG | -0.164 |
| CATCGGTC | -0.106 |
| CTCCGGGA | 0.436 |
| AAATCGGA | 0.397 |

| Sequence | PBM E-score |
| --- | --- |
| GTAGACAA | 0.157 |
| CGGACATC | 0.406 |
| AGGCCCTG | -0.302 |
| AGTATATC | 0.12 |
| CTCCGCTA | 0.301 |
| CAAATTCA | 0.0268 |
| CAGGTTAG | -0.082 |
| ACGAGGTG | -0.21 |
| ATCCGGAT | 0.257 |
| TAAACGTA | 0.131 |
| CTTAGTCC | 0.113 |
| ACTTGGGG | -0.203 |
| CTTGAACA | 0.0785 |
| GTGATTCA | -0.119 |
| ACAATTTC | 0.0702 |
| TAATAAAA | 0.332 |
| ATTATTAC | 0.278 |
| GGTCGGAC | 0.259 |
| CTACCAAC | 0.0725 |
| CTACGGAA | 0.0897 |
| CATCTCCA | -0.036 |
| ATAATTAG | 0.235 |
| AGTGAATA | 0.177 |
| GGAACTCC | 0.356 |
| ACGGAGCA | 0.207 |

| Sequence | PBM E-score |
| --- | --- |
| ACAATCGG | 0.259 |
| GCCCGGAC | 0.328 |
| AATTCGGG | 0.17 |
| AACGTCTT | -0.113 |
| CCGAAAAC | 0.164 |
| CTTAGCCC | -0.129 |
| TAATTATA | 0.349 |
| GTATACAC | -0.0284 |
| ATGTCCCG | 0.0332 |
| AGAACTAC | 0.0481 |
| GATACGGA | 0.364 |
| CTAACTGA | 0.0767 |
| GATCCGGA | 0.324 |
| ATACAAAG | 0.119 |
| CACCGGAG | 0.437 |
| GCGACTAA | -0.0293 |
| ATAATATG | 0.286 |
| ACACAGAT | 0.00624 |
| GACGGAGA | 0.277 |
| CAAGATTC | 0.235 |
| ACATACTG | 0.0299 |
| TCGGAGCA | 0.3 |
| AGTATATG | 0.00722 |
| ACCATAAC | 0.0292 |
| AGACCAAG | 0.186 |

| Sequence | PBM E-score |
| --- | --- |
| AGCTATAG | -0.136 |
| AGAGTTAC | -0.117 |
| ATGATCGC | -0.106 |
| AAAATAAC | 0.12 |
| GTGTTTCA | 0.0164 |
| CCCGGAGG | 0.0148 |
| CCTCGGTA | -0.0533 |
| CATAAATA | 0.168 |
| GGTTATGA | -0.00868 |
| ATACGGAT | 0.0822 |
| CCTATAAA | -0.0583 |
| ACAGTCTC | -0.112 |
| GCACCGGA | 0.338 |
| GTCCGGCA | 0.317 |
| CCACCGGC | 0.0248 |
| CATAAGGA | -0.134 |
| TCCGGCGA | 0.301 |
| ATAAAATA | 0.323 |
| CATACCTC | -0.0271 |
| ACCAACAT | 0.0524 |
| CTGTCCGA | 0.192 |
| CTCCGGGC | 0.391 |
